Sampled rows, rich in hits. Any-hit rate of the full collection: about 7.9%.
HCV inh = inhibitors of hepatitis C virus infection; Huh7.5.1 HCVcc-Cre infection, luciferase reporter, 44 h; Potency, µM (doses to about 41.8 µM), inactives show at the highest dose activity change, negative = inhibition, actives largely listed as inhibitors; hit rate 3.4% among 340,000; AID 651820; active = well fitted inhibition curve with a large enough effect; inconclusive = small, poorly fitted or top-dose-only effect, or another doubt; inactive = no such curve, though single readings can be large or run the other way; note: potency is the fitted concentration of half-maximal effect
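1,000 cells/well; 4 h culture; + compound; + HCVcc-Cre (~0.5 moi); 44 h; luciferase substrate, RT 15 min; read 15 sec.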
Lassa entry inh = inhibitors of Lassa virus binding or cell entry; Lassa virus pseudotype entry inhibition, cell reporter; Potency, µM (titrated, usually from 37.9 µM), for inactives: at the highest dose activity change, negative = inhibition, actives largely listed as inhibitors; hit rate 1.2% among 300,000; AID 540256; calls by dose curve; tested in HEK293 cells; note: potency is the fitted concentration of half-maximal effect; nearly all actives have a fitted effect of over 50% in size
MARV entry inh = blocks Marburg virus binding to or entry into cells. Marburg virus pseudotyped entry inhibition, cell reporter. Potency, µM (highest dose often 37.8 µM), for inactives: at the top dose activity change, negative = inhibition, actives largely listed as inhibitors. hit rate 1.8% among 300,000. AID 540276; calls by dose curve; tested in HEK293 cells; note: potency is the fitted concentration of half-maximal effect
HCMV antiviral = blocks human cytomegalovirus replication. HFF cells, HCMV-luciferase reporter, 72 h; stronger effect = lower value. activity change, negative = inhibition, % at 57.5 µM. hit rate 4.5% among 410,000; in the data active = activity change below about -60%; inconclusive = no clear call, values can overlap the other calls; inactive = above about -39%
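Cell-based, HFFs, 1000 cells/well, 16 h 37C; cpds in DMSO + HCMV-luc, MOI 1 PFU/cell; 72 h 37C; OneGlo luminescence after 5 min RT; norm. to buffer vs Salinomycin 10uM.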
FMDV antiviral = antivirals against foot and mouth disease virus | FMDV antiviral cell-based qHTS | Potency, µM (highest dose often 57.9 µM), without a hit: at the top dose activity change, negative = inhibition, actives largely listed as inhibitors | hit rate 1.2% among 410,000; calls by dose curve; tested in HEK293T cells; note: read-out not given here; potency is the fitted concentration of half-maximal effect; nearly all actives have a fitted effect of over 45% in size
Active calls of the source: *; ? = inconclusive; . = no result given; ! = a repeat was not active; [ ] = dose if it differs, or a comment. % is set by controls: 0 for no effect and ±100 for the full control effect.

SMILES	HCV inh	Lassa entry inh	MARV entry inh	HCMV antiviral	FMDV antiviral
COc1ccc(-n2nnnc2C(CCc2ccccc2)N2CCN(C/C=C/c3ccccc3)CC2)cc1 (configuration not stated)	.	.	.	-17.7	-4.4%
Cc1cc(Nc2cccc(Cl)c2)nc2ccc(NC(=O)Cc3ccc(Cl)cc3)cc12	.	-21.2%[46.1 µM]	.	-104.3*	-29.2%
C/C(=N\NC(=S)Nc1ccc(C)c(C)c1)c1ccc(N2CCOCC2)cc1	?	.	.	-60.7*	-12.8%
COc1cc(/C=C2/CC(C)OC2=O)c([N+](=O)[O-])cc1OC (configuration not stated)	13.4%	-3.4%	-9.5%	-35.9	9.2%
COc1cc(OC)c(CN2CCOc3ccc(CN4CCC(O)CC4)cc3C2)c(OC)c1	.	.	.	.	-11.5%
COc1cccc(CN2C(=O)c3ccccc3Sc3ccc(C(=O)OCc4ccco4)cc32)c1	.	-29.2%[46.1 µM]	.	10.5	-7.0%
CCCS(=O)(=O)c1ncc(Cl)c(C(=O)N2CCN(c3ccc(OC)cc3)CC2)n1	.	?	.	-103.0*	-12.2%
COc1ccc2o/c(=N\O)c(C(=O)Nc3ccc(C)cc3)cc2c1	10µM*	.	.	16.3	19.9%
COc1ccc(CCNC(=S)Nc2ccccc2)cc1	?	.	.	-35.1	27.3%
O=[N+]([O-])c1cccc(C2Nc3ccccc3CO2)c1 (configuration not stated)	.	.	.	2.1	-2.2%
COc1ccc2nc(NC(=O)c3nc(S(=O)(=O)Cc4ccccc4)ncc3Cl)sc2c1	.	?	?	-100.7*	25.1µM*
CN(c1ccc(OCC(=O)N2CCN(C/C=C/c3ccccc3)CC2)cc1)S(=O)(=O)c1cccs1	11.2µM*	.	.	-82.5*	?
CC(C)=CCC/C(C)=C/CNC(=O)C[C@H]1C[C@H](C(=O)N2CCOCC2)[C@@]2(C)c3[nH]c4cc(CCC(=O)N(C)C)ccc4c3CCN2C1=O	?	.	0.3%	-9.3	-26.4%
CC12CCC(C(=O)OC3CCCCC3)(OC1=O)C2(C)C (configuration not stated)	23.9%	.	.	-24.5	-2.1%
CN(C)c1ccc(/C=C/c2nc3ccccc3c(=O)[nH]2)cc1	-10.8%	.	.	25.2	10µM*
COC(=O)C1=C(c2ccccc2OCc2ccccc2)C[C@@H]2CC[C@H]1N2C(=O)NCc1ccc(F)cc1	7.08µM*	.	.	-34.3	-29.2%
Cn1cnc(C(=O)NCc2ccc(CNC(=O)OC(C)(C)C)cc2)c1C(=O)NCc1ccc(CNC(=O)OC(C)(C)C)cc1	?	.	.	?	15.8µM*
Cn1c(=O)n(C)c2cc([N+](=O)[O-])c(N3CCN(C(=O)c4ccccc4Br)CC3)cc21	12.6µM*	?	?	?	15.8µM*
CC12CN(NC(=O)c3ccccc3F)C3(C#N)CC1CCC23C (configuration not stated)	23.0%	-6.7%	7.8%[46.1 µM]	-74.8*	3.5%
CCCCNc1c(-c2ccc(OC)c(SC3CCCCC3)c2)nc2ccc(C)cn12	?	.	.	-100.7*!	22.4µM*
Cc1ccccc1-n1c(C)nc2ccccc2c1=O	0.9%	-7.7%[46.1 µM]	12.3%[46.1 µM]	-19.7	-12.4%
COc1ccc(-c2nc3ccc(Cl)cn3c2NC2CCCCC2)cc1SC1CCCCC1	-2.1%	.	.	-19.4	10.3%
CC1CCC(C(C)C)C(OC(=O)Cn2c(-c3ccccc3)[n+](C)c3ccccc32)C1 (configuration not stated)	?	7.08µM*	5.8µM*	-100.4*	12.6µM*
CN1C(=O)C2(SCC(=O)N2c2cccc(C(F)(F)F)c2)c2ccccc21 (configuration not stated)	.	21.8%[46.1 µM]	.	-0.9	-29.4%
Cc1cccc(N2C(=O)CSC23C(=O)N(Cc2cccc(C(F)(F)F)c2)c2ccccc23)c1 (configuration not stated)	.	-19.6%[46.1 µM]	.	-69.7*	?
SMILES	HCV inh	Lassa entry inh	MARV entry inh	HCMV antiviral	FMDV antiviral
CN(C(=O)c1ccc(NC(=O)Cc2ccc(NC(=O)C3CCCN(C(=O)CCc4ccccc4)C3)cc2)cc1)C1CC1 (configuration not stated)	14.1µM*	.	.	-86.4*	?
O=C1CCC[C@H]2[C@@H](Cc3ccccc3)[C@@H](NCC3CCCCC3)CC[C@]23CCCN13	.	.	.	12.8	.
O=C(NCC1CCC2(CCN(Cc3cccc(-c4ccco4)c3)CC2)O1)c1ccccc1 (configuration not stated)	.	.	.	.	-5.2%
COc1cc(=O)n(C)c2c(OC[C@@H](O)C(C)(C)O)cccc12	.	.	35.5%	.	.
Cc1nn(-c2ccccc2)c(C)c1-c1cc(C(=O)N/N=C/c2cccnc2)[nH]n1	.	.	.	-1.3	.
COc1ccc(NC(=S)NCCc2c(C)[nH]c3ccc(OC)cc23)cc1	-22.5%	?	-0.3%[46.1 µM]	-68.7*	10.6%
O=C(NC1CCCCCC1)c1c(O)c2cccc3c2n(c1=O)CCC3	7.4%	.	0.1%	.	.
Cc1ccc(/C=C2/CCc3c([nH]c4ccccc34)C2=O)cc1	?	?	?	19.4	29.4%
CCCCn1c(NC(=O)c2ccccc2)c(C#N)c2nc3ccccc3nc21	?	?	?	-66.7*	.
CC(NCC(O)COc1ccc2ccccc2c1)c1ccccc1 (configuration not stated)	6.31µM*	1.4%	?	-84.1*	-20.2%
CCCCCCCCCCCCCCC[C@@H](O)[C@H](CO)NC(C)=O	.	.	.	.	-10.1%[6.7 µM]
O=C(c1cccc(S(=O)(=O)N2CCOCC2)c1)N1CCN(C/C=C/c2ccccc2)CC1	-19.9%	6.1%	23.7%	-28.8	-21.3%
Cc1ccc(NS(=O)(=O)c2ccc(C(=O)N3CCN(c4ccccn4)CC3)cc2)cc1	?	-13.6%	-24.2%	?	17.8µM*
CCNc1nc(Oc2ccc(C(=O)OC)cc2)nc(N(C)C)n1	9.3%	-0.8%	4.0%	14.3	-6.6%
COc1cc(CN2CCNC(=O)C2CC(=O)N(C)CCCN2CCOCC2)cc(OC)c1 (configuration not stated)	13.4%	.	.	13.3	-18.2%
O=C(NCc1ccco1)/C(=C/c1cccc(C(F)(F)F)c1)c1nc2ccccc2[nH]1	15.8µM*	?	?	-100.3*	0.0%
COC(=O)C1=C(c2ccc(F)cc2OCc2ccccc2)C[C@@H]2CC[C@H]1N2C(=O)NCc1ccc(C)cc1	?	.	.	-67.1*	-3.5%
CCCN(CCC)CC(O)Cn1cc(/C=C/C(=O)c2ccc(OC)cc2)c2ccccc21 (configuration not stated)	.	?	?	8.4	-14.4%
Cc1ccc(C)c(NC(=O)CSc2nc(-c3ccccc3)cc(=O)[nH]2)c1	.	15.3%[46.1 µM]	.	0.9	-12.4%
COc1ccc(CC(=O)Nc2ccc3nc(Nc4cccc(Cl)c4)cc(C)c3c2)cc1OC	.	?	.	-68.6*	?
O=C1c2ccccc2C(=O)c2c1cccc2N1CCOCC1	22.4µM*	-11.5%	8.7%	-21.5	2.0%
O=C(NCCc1cccc(Cl)c1)c1ccc(OC2CCN(Cc3ccccn3)CC2)cc1	?	.	.	-71.0*	28.2µM*
CC1(C)Cc2c(ccc3ccccc23)/C(=C/C(=O)N2CCCCC2)N1	?	-8.5%	11.2µM*	52.4	?
O=C(COc1ccccc1)NCC(c1cccs1)S(=O)(=O)c1ccc(Cl)cc1 (configuration not stated)	.	-19.4%[46.1 µM]	.	-8.4	0.0%
C[C@H]1CNC(=O)c2c(C(=O)Nc3ccc(CNC(=O)OC(C)(C)C)cc3)ncn21	.	.	.	?	28.2µM*

Source: PubChem BioAssay (National Center for Advancing Translational Sciences (NCATS))
